# Laboratory results published in the supplement of paper PMC8728848.
# This excerpt belongs to a sample that is enriched for the strongest signals.
# Tests used:
# Test in all cases: glycan array binding signal (z-score within array); higher = stronger binding
# Conditions in all cases: glycan notation: IUPAC condensed, linker removed
# [1] = molecular target: Fuc(a1-2)Gal(b1-4)Fuc(a1-3)]GlcNAc(b1-2)Man(a1-3)[Fuc(a1-2)Gal(b1-4)[Fuc(a1-3)]GlcNAc(b1-2)Man(a1-6)]Man(b1-4)GlcNAc(b1-4)GlcNAc
# Outline: (§1)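 Columns mapping to the same glycan were averaged after glycan names were converted to IUPAC-condensed notation. The data come from 3228 arrays in the Consortium for Functional Glycomics database, limited to those with an available protein sequence. Binding is reported as a within-array Z-score averaged across arrays of one protein sequence and across linkers.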
# [2] = molecular target: Fuc(a1-2)Gal(b1-4)GlcNAc
# Outline: as §1
# [3] = molecular target: Fuc(a1-2)Gal(b1-4)[Fuc(a1-3)]GlcNAc(b1-2)[Fuc(a1-2)Gal(b1-4)[Fuc(a1-3)]GlcNAc(b1-4)]Man(a1-3)[Fuc(a1-2)Gal(b1-4)[Fuc(a1-3)]GlcNAc(b1-2)Man(a1-6)]Man(b1-4)GlcNAc(b1-4)GlcNAc
# Outline: as §1
# [4] = molecular target: Fuc(a1-2)Gal6S(b1-4)Glc
# Outline: as §1
# [5] = molecular target: Fuc(a1-2)[GalNAc(a1-3)]Gal(b1-3)GlcNAc(b1-3)GalNAc
# Outline: as §1
# [6] = molecular target: Fuc(a1-2)[GalNAc(b1-3)]Gal
# Outline: as §1
# [7] = molecular target: Fuc(a1-3)[Gal(b1-4)]GlcNAc(b1-6)GalNAc
# Outline: as §1
# [8] = molecular target: Fuc(a1-4)GlcNAc
# Outline: as §1
# [9] = molecular target: Gal(a1-2)Gal
# Outline: as §1
# [10] = molecular target: Gal(a1-3)Gal
# Outline: as §1
# [11] = molecular target: Gal(a1-3)Gal(b1-3)GlcNAc
# Outline: as §1
# [12] = molecular target: Gal(a1-3)Gal(b1-3)GlcNAc(b1-2)Man
# Outline: as §1
# [13] = molecular target: Gal(a1-3)Gal(b1-4)GlcNAc(b1-2)Man
# Outline: as §1
# [14] = molecular target: Gal(a1-4)Gal(b1-4)GlcNAc(b1-3)Gal(b1-4)Glc
# Outline: as §1
# [15] = molecular target: Gal(b1-3)GalNAc(b1-3)Gal
# Outline: as §1
# [16] = molecular target: Gal(b1-3)GalNAc(b1-4)Gal(b1-4)Glc
# Outline: as §1
# [17] = molecular target: Gal(b1-3)GlcNAc(b1-3)Gal(b1-4)GlcNAc
# Outline: as §1
# [18] = molecular target: Gal(b1-4)GlcNAc(b1-2)Man(a1-3)[Gal(b1-4)GlcNAc(b1-2)Man(a1-6)][GlcNAc(b1-4)]Man(b1-4)GlcNAc(b1-4)[Fuc(a1-6)]GlcNAc
# Outline: as §1
# [19] = molecular target: Gal(b1-4)GlcNAc(b1-2)Man(a1-3)[Man(a1-6)]Man(b1-4)GlcNAc(b1-4)GlcNAc
# Outline: as §1
# [20] = molecular target: Gal(b1-4)GlcNAc(b1-3)Gal(b1-4)GlcNAc(b1-2)[Gal(b1-4)GlcNAc(b1-3)Gal(b1-4)GlcNAc(b1-6)]Man(a1-6)[Gal(b1-4)GlcNAc(b1-3)Gal(b1-4)GlcNAc(b1-2)Man(a1-3)]Man(b1-4)GlcNAc(b1-4)GlcNAc
# Outline: as §1
# [21] = molecular target: Gal(b1-4)GlcNAc(b1-3)Gal(b1-4)GlcNAc(b1-3)GalNAc
# Outline: as §1
# [22] = molecular target: Gal3S(b1-4)Glc
# Outline: as §1
# [23] = molecular target: Gal6S(b1-4)Glc
# Outline: as §1
# [24] = molecular target: GalNAc(b1-3)Gal
# Outline: as §1
# [25] = molecular target: GalNAc(b1-3)Gal(a1-6)Gal(b1-4)Glc
# Outline: as §1
# [26] = molecular target: GalNAc3S(b1-4)[Fuc(a1-3)]GlcNAc
# Outline: as §1
# [27] = molecular target: Glc(b1-6)Glc
# Outline: as §1
# [28] = molecular target: GlcA3S(b1-3)Gal(b1-4)GlcNAc(b1-3)Gal(b1-4)Glc
# Outline: as §1
# [29] = molecular target: GlcNAc(b1-2)[GlcNAc(b1-4)]Man(a1-3)[GlcNAc(b1-4)][GlcNAc(b1-2)Man(a1-6)]Man(b1-4)GlcNAc(b1-4)GlcNAc
# Outline: as §1
# [30] = molecular target: GlcNAc(b1-2)[GlcNAc(b1-6)]Man(a1-6)[GlcNAc(b1-4)][GlcNAc(b1-2)Man(a1-3)]Man(b1-4)GlcNAc(b1-4)GlcNAc
# Outline: as §1
# [31] = molecular target: GlcNAc(b1-3)Gal(b1-4)GlcNAc(b1-2)[GlcNAc(b1-3)Gal(b1-4)GlcNAc(b1-6)]Man(a1-6)[GlcNAc(b1-3)Gal(b1-4)GlcNAc(b1-2)Man(a1-3)]Man(b1-4)GlcNAc(b1-4)GlcNAc
# Outline: as §1
# [32] = molecular target: GlcNAc(b1-3)Gal(b1-4)GlcNAc(b1-3)Gal(b1-4)GlcNAc
# Outline: as §1
# [33] = molecular target: GlcNAc(b1-4)GlcNAc(b1-4)GlcNAc(b1-4)GlcNAc(b1-4)GlcNAc
# Outline: as §1
# [34] = molecular target: Kdn(a2-6)Gal(b1-4)GlcNAc
# Outline: as §1
# [35] = molecular target: Man(a1-2)Man(a1-3)[Man(a1-6)]Man(a1-6)[Man(a1-2)Man(a1-3)]Man(b1-4)GlcNAc(b1-4)GlcNAc
# Outline: as §1
# [36] = molecular target: MurNAc(b1-4)GlcNAc
# Outline: as §1
# [37] = molecular target: Neu5Ac(a2-3)Gal(b1-3)GalNAc(b1-4)[Neu5Ac(a2-3)]Gal(b1-4)Glc
# Outline: as §1
# [38] = molecular target: Neu5Ac(a2-3)Gal(b1-3)GlcNAc(b1-2)Man(a1-3)[Neu5Ac(a2-3)Gal(b1-3)GlcNAc(b1-2)Man(a1-6)]Man(b1-4)GlcNAc(b1-4)GlcNAc
# Outline: as §1
# [39] = molecular target: Neu5Ac(a2-3)Gal(b1-3)GlcNAc6S
# Outline: as §1
# [40] = molecular target: Neu5Ac(a2-3)Gal(b1-3)[Fuc(a1-4)]GlcNAc(b1-3)Gal(b1-3)[Fuc(a1-4)]GlcNAc
# Outline: as §1
# [41] = molecular target: Neu5Ac(a2-3)Gal(b1-3)[Fuc(a1-4)]GlcNAc(b1-3)Gal(b1-4)[Fuc(a1-3)]GlcNAc
# Outline: as §1
# [42] = molecular target: Neu5Ac(a2-3)Gal(b1-4)GlcNAc(b1-2)Man
# Outline: as §1
# [43] = molecular target: Neu5Ac(a2-3)Gal(b1-4)GlcNAc(b1-3)Gal(b1-3)GlcNAc
# Outline: as §1
# [44] = molecular target: Neu5Ac(a2-3)Gal(b1-4)GlcNAc6S
# Outline: as §1
# [45] = molecular target: Neu5Ac(a2-3)Gal(b1-4)[Fuc(a1-3)]GlcNAc
# Outline: as §1
# [46] = molecular target: Neu5Ac(a2-3)[Neu5Ac(a2-6)]GalNAc
# Outline: as §1
# [47] = molecular target: Neu5Ac(a2-6)Gal(b1-4)GlcNAc(b1-2)Man(a1-6)[Gal(b1-4)GlcNAc(b1-2)Man(a1-3)]Man(b1-4)GlcNAc(b1-4)GlcNAc
# Outline: as §1
# [48] = molecular target: Neu5Ac(a2-6)Gal(b1-4)GlcNAc(b1-3)Gal(b1-4)GlcNAc(b1-2)Man(a1-3)[Neu5Ac(a2-6)Gal(b1-4)GlcNAc(b1-3)Gal(b1-4)GlcNAc(b1-2)Man(a1-6)]GalNAc
# Outline: as §1
# [49] = molecular target: Neu5Ac(a2-6)Gal(b1-4)GlcNAc(b1-3)Gal(b1-4)GlcNAc(b1-3)GalNAc
# Outline: as §1
# [50] = molecular target: Neu5Ac(a2-6)GalNAc(b1-4)GlcNAc6S
# Outline: as §1
# [51] = molecular target: Neu5Ac(a2-8)Neu5Ac(a2-3)[Gal(b1-3)GalNAc(b1-4)]Gal(b1-4)Glc
# Outline: as §1
# [52] = molecular target: Neu5Gc(a2-3)Gal(b1-3)[Fuc(a1-4)]GlcNAc
# Outline: as §1
# [53] = molecular target: Neu5Gc(a2-3)Gal(b1-4)[Fuc(a1-3)]GlcNAc
# Outline: as §1
# [54] = molecular target: Neu5Gc(b2-6)Gal(b1-4)GlcNAc
# Outline: as §1
binder,measurement,setting,value
"CD34 (Homo sapiens), P28906 (protein) MGSSHHHHHHSSGLVPRGSHMSTSLATSPTKPYTSSSPILSDIKAEIKCSGIREVKLTQGICLEQNKTSSCAEFKKDRGEGLARVLCGEEQADADAGAQVCSLLLAQSEVRPQCLLLVLANRTEISSKLQLMKKHQSDLKKLGILDFTEQDVASHQSYSQKT",glycan array binding signal (z-score),[1],1.89
same,glycan array binding signal (z-score),[2],0.713
same,glycan array binding signal (z-score),[3],1.72
same,glycan array binding signal (z-score),[4],0.088
same,glycan array binding signal (z-score),[5],1.77
same,glycan array binding signal (z-score),[6],-0.335
same,glycan array binding signal (z-score),[7],-0.245
same,glycan array binding signal (z-score),[8],0.624
same,glycan array binding signal (z-score),[9],-0.315
same,glycan array binding signal (z-score),[10],0.754
same,glycan array binding signal (z-score),[11],0.398
same,glycan array binding signal (z-score),[12],0.084
same,glycan array binding signal (z-score),[13],-1.01
same,glycan array binding signal (z-score),[14],-0.647
same,glycan array binding signal (z-score),[15],-0.13
same,glycan array binding signal (z-score),[16],0.08
same,glycan array binding signal (z-score),[17],-0.549
same,glycan array binding signal (z-score),[18],-0.754
same,glycan array binding signal (z-score),[19],-0.73
same,glycan array binding signal (z-score),[20],2.58
same,glycan array binding signal (z-score),[21],1.97
same,glycan array binding signal (z-score),[22],1.83
same,glycan array binding signal (z-score),[23],-0.308
same,glycan array binding signal (z-score),[24],1.82
same,glycan array binding signal (z-score),[25],-1.07
same,glycan array binding signal (z-score),[26],0.211
same,glycan array binding signal (z-score),[27],-1.19
same,glycan array binding signal (z-score),[28],-0.551
same,glycan array binding signal (z-score),[29],-0.524
same,glycan array binding signal (z-score),[30],-0.731
same,glycan array binding signal (z-score),[31],-0.175
same,glycan array binding signal (z-score),[32],-0.666
same,glycan array binding signal (z-score),[33],0.087
same,glycan array binding signal (z-score),[34],-0.352
same,glycan array binding signal (z-score),[35],-0.726
same,glycan array binding signal (z-score),[36],1.79
same,glycan array binding signal (z-score),[37],2.63
same,glycan array binding signal (z-score),[38],2.09
same,glycan array binding signal (z-score),[39],0.142
same,glycan array binding signal (z-score),[40],1.31
same,glycan array binding signal (z-score),[41],-0.478
same,glycan array binding signal (z-score),[42],1.1
same,glycan array binding signal (z-score),[43],-0.171
same,glycan array binding signal (z-score),[44],-0.319
same,glycan array binding signal (z-score),[45],-0.826
same,glycan array binding signal (z-score),[46],-0.204
same,glycan array binding signal (z-score),[47],-0.644
same,glycan array binding signal (z-score),[48],0.167
same,glycan array binding signal (z-score),[49],0.803
same,glycan array binding signal (z-score),[50],0.66
same,glycan array binding signal (z-score),[51],-0.858
same,glycan array binding signal (z-score),[52],0.294
same,glycan array binding signal (z-score),[53],1.71
same,glycan array binding signal (z-score),[54],-0.479
